Laboratory results from PubChem BioAssay (EPA / NIEHS).
Results filed as inconclusive are left out. Calls of active or inactive are those of the source. How the source made its calls: active means hit-call score of the fitted dose curve at least 0.9, where 1 is the maximum; inconclusive means response in the unintended direction; inactive means score below 0.9.

Target: THRA (gene 7067) (UniProt P10827)
Test: TOX21_TRA_COA_Antagonist_Followup_ratio: Tox21 Thyroid Hormone Receptor alpha Antagonism through Coactivator Recruitment Follow-Up Assay, Ratio (AID 2283953)
Text: TOX21_TRa_COA_Antagonist_Followup is a secondary assay for specificity for the TOX21_TR_GH3_LUC_Agonist assay. The LanthaScreen TR-FRET TR coactivator assay kits were used to determine TR activity in a cell-free functional assay. A time-resolved fluorescence resonance energy transfer (TR-FRET) signal was indicative of coactivator (SRC-2) recruitment.TOX21_TRA_COA_Antagonist_Followup_ratio is assay component calculated in the TOX21_TRA_COA_Antagonist_Followup assay. The TR-FRET ratio of acceptor emission (ch2) to donor emission (ch1) is indicative of the resonance energy transfer to the fluorescein tag on the coactivator peptide following recruitment to the receptor.Data from the assay component TOX21_TRA_COA_Antagonist_Followup_ratio was analyzed into 1 assay endpoint. This assay endpoint, TOX21_TRA_COA_Antagonist_Followup_ratio, was analyzed in the positive analysis fitting direction relative to DMSO as the negative control and baseline of activity. Using a type of inducible reporter, loss-of-signal activity can be used to understand changes in the reporter gene as they relate to the gene THRA. Furthermore, this assay endpoint can be referred to as a primary readout, because this assay has produced multiple assay endpoints and this ratio serves a reporter gene function to understand target activity. To generalize the intended target to other relatable targets, this assay endpoint is annotated to the nuclear receptor intended target family, where the subfamily is non-steroidal.
Cell Media Required: Growth (90% DMEM/F-12, 10% Fetal Bovine Calf Serum, 100U/ml Penicillin, 100 ug/ml Streptomycin), Assay (10ng/mL sodium selenite, 10 ug/mL humanapo-transferrin, 10 uM ethanolamine, 10 ug/mL insulin, 500 ug/mL bovine serum albumin (BSA))Assay Protocol: 4 uL mixture of the receptor LBDs expressed as glutathione S-transferase (GST) fusion proteins (2.5 nM for TRa and 5.0 nM for TRb) and BSA (0.10%; Sigma-Aldrich) were incubated with 23 nL of control or test compound. A time-resolved fluorescence resonance energy transfer(TR-FRET) signal was indicative of coactivator recruitment using a 2 uL mixture of fluoresce in-labeled SRC-2 peptide (200 nM) and terbium-labeled anti-GST antibody (2nM), which transferred resonance energy to the fluorescein tag on the coactivator peptide following recruitment to the receptor. Fluorescence emission ratios (520:495 nm) were collected by an Envision plate reader (excitation at 340 nm and emissions at 495 and 520 nm), and the measured values were normalized to 0% activity using DMSO-only wells and 100 activity using T3 control wells.

Sequence of THRA (gene 7067) (P10827 whole entry, looked up): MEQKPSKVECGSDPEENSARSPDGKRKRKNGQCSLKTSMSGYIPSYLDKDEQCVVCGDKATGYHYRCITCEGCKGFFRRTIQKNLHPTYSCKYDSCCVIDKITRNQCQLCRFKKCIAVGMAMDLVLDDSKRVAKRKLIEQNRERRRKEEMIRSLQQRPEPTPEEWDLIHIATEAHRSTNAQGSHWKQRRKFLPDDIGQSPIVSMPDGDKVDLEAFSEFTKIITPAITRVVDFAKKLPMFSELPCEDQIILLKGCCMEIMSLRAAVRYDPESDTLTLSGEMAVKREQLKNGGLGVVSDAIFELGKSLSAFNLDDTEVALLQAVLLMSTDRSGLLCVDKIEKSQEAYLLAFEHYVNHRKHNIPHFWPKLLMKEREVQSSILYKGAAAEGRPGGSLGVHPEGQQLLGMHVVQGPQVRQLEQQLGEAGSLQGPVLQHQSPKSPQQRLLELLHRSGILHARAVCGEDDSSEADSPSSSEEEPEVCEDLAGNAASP

Structure (SMILES)	outcome	AC50
Nc1c2ccccc2nc2ccccc12	inactive	–
Cc1nc(-c2ccc(OCC(C)C)c(C#N)c2)sc1C(=O)O	inactive	–
CC1(C)N=C(N)N=C(N)N1c1ccc(Cl)cc1	inactive	–
CC(C)n1c(/C=C/[C@@H](O)C[C@@H](O)CC(=O)O)c(-c2ccc(F)cc2)c2ccccc21	inactive	–
CO[C@H]1C[C@@H]2CC[C@@H](C)[C@@](O)(O2)C(=O)C(=O)N2CCCC[C@H]2C(=O)O[C@H]([C@H](C)C[C@@H]2CC[C@@H](O)[C@H](OC)C2)CC(=O)[C@H](C)/C=C(\C)[C@@H](O)[C@@H](OC)C(=O)[C@H](C)C[C@H](C)\C=C/C=C/C=C/1C	inactive	–
CC[C@@]1(O)C[C@@H]2CN(CCc3c([nH]c4ccccc34)[C@@](C(=O)OC)(c3cc4c(cc3OC)N(C)[C@H]3[C@@](O)(C(=O)OC)[C@H](OC(C)=O)[C@]5(CC)C=CCN6CC[C@]43[C@@H]65)C2)C1	inactive	–
CC1(C)S[C@@H]2[C@H](NC(=O)C(N)c3ccccc3)C(=O)N2[C@H]1C(=O)OC1OC(=O)c2ccccc21 (stereo partly specified)	inactive	–
CC(C)N=C(N)/N=C(\N)Nc1ccc(Cl)cc1	inactive	–
COc1ccc2nc(NC(=O)Nc3ccccc3)sc2c1	inactive	–
O=C1C(=O)c2ncccc2-c2cccnc21	inactive	–
CO[C@H](C(=O)[C@@H](O)[C@@H](C)O)C1Cc2cc3cc(O[C@H]4C[C@@H](O[C@H]5C[C@@H](O)[C@H](O)[C@@H](C)O5)[C@@H](O)[C@@H](C)O4)c(C)c(O)c3c(O)c2C(=O)[C@H]1O[C@H]1C[C@@H](O[C@H]2C[C@@H](O[C@H]3C[C@](C)(O)[C@H](O)[C@@H](C)O3)[C@H](O)[C@@H](C)O2)[C@H](O)[C@@H](C)O1 (stereo partly specified)	inactive	–
CC(=O)Nc1ccn(C2COC(COC(=O)c3ccccc3)O2)c(=O)n1 (stereo unspecified)	inactive	–
CC(=O)[C@H]1CC[C@H]2[C@@H]3C=CC4=CC(=O)CC[C@@]4(C)[C@@H]3CC[C@]12C	inactive	–
Cc1cc(Nc2ccccc2C(=O)O)ccc1Cl	inactive	–
NC(N)=NCc1cccc(I)c1	inactive	–
Cc1nc2ccccc2n1Cc1ccc(Cl)cc1	inactive	–

Structure (SMILES)	outcome	AC50
CO[C@H]1C[C@@H]2CC[C@@H](C)[C@@](O)(O2)C(=O)C(=O)N2CCCC[C@H]2C(=O)O[C@H]([C@H](C)C[C@@H]2CC[C@@H](OCCO)[C@H](OC)C2)CC(=O)[C@H](C)/C=C(\C)[C@@H](O)[C@@H](OC)C(=O)[C@H](C)C[C@H](C)\C=C/C=C/C=C/1C	inactive	–
CCCC(=O)O[C@]1(C(=O)CCl)[C@@H](C)C[C@H]2[C@@H]3CCC4=CC(=O)C=C[C@]4(C)[C@@]3(F)C(=O)C[C@@]21C	inactive	–
COc1cc([C@@H]2c3cc4c(cc3[C@H](O)[C@H]3COC(=O)[C@H]23)OCO4)cc(OC)c1OC	inactive	–
Cc1c(Nc2ncccc2C(=O)O)cccc1C(F)(F)F	inactive	–
Brc1cc(Oc2cc(Br)c(Br)c(Br)c2Br)c(Br)c(Br)c1Br	inactive	–
CCCOc1ccc2nc(NC(=O)OC)sc2c1	inactive	–
CCCCCOc1ccc(C2SC(=O)NC2=O)cc1OCC (stereo unspecified)	inactive	–
COC(=O)Nc1nc2ccc(Sc3ccccc3)cc2[nH]1	inactive	–
O=C(CCCCCCCCC#CI)Oc1ccccc1	inactive	–
CC(C(=O)O)c1ccc(N2Cc3ccccc3C2=O)cc1 (stereo unspecified)	inactive	–
O=c1[nH]c(=O)n([C@H]2C[C@H](O)[C@@H](CO)O2)cc1F	inactive	–
CC[C@@]1(O)C(=O)OCc2c1cc1n(c2=O)Cc2cc3c(CN(C)C)c(O)ccc3nc2-1	inactive	–
O=[Se](O)O	–	34.4 µM (active)
CC(C)=CCC1=C(O)c2ccccc2C(=O)C1=O	inactive	–
C[C@@H]1C[C@H]2[C@@H]3CCC4=CC(=O)C=C[C@]4(C)[C@@]3(Cl)[C@@H](O)C[C@]2(C)[C@@]1(OC(=O)c1ccco1)C(=O)CCl	inactive	–
